Among the data in PubChem BioAssay (NCI) are growth values, retold here.

This is part of a sample that, as a whole, favours compounds with a hit. Of some 83,000 tested, about 20% had one in any assay.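 Results are percent growth after 48 hours of single-concentration exposure. 100 means growth as in untreated cells, lower positive values show inhibition; negative values down to -100 show cell death.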 Values without a mark were called inactive. Calls of active or inactive are those of the source. The calls were made as follows: active = growth percent below 10; inactive = the rest.

What all share (assay): NCI-60 one-dose screen, 48 h (100 = growth as untreated, 0 = no growth, -100 = all killed)
The test system of one test is SK-MEL-2 melanoma. The conditions noted are these: 10 µM unless noted.
Another test deals with EKVX NSCLC. To be noted: 10 µM unless noted.
Another test concerns UO-31 renal. The conditions noted are these: 10 µM unless noted.
Another test deals with TK-10 renal. The conditions noted are these: 10 µM unless noted.
The subject of another test is ACHN renal. The conditions noted are these: 10 µM unless noted.
In another test the test system is CAKI-1 renal. The conditions noted are these: 10 µM.
A further test relates to A498 renal. The conditions noted are these: 10 µM unless noted.
A further test relates to CCRF-CEM leukemia. The conditions noted are these: 10 µM unless noted.
The subject of the next test is MOLT-4 leukemia. To be noted: 10 µM unless noted.
In another test the test system is SR leukemia. To be noted: 10 µM unless noted.
In another test the test system is RPMI-8226 leukemia. The conditions noted are these: 10 µM unless noted.
A further test deals with OVCAR-8 ovarian. The conditions noted are these: 10 µM unless noted.
The subject of another test is OVCAR-5 ovarian. To be noted: 10 µM unless noted.
In a further test the test system is OVCAR-4 ovarian. The conditions noted are these: 10 µM unless noted.
The next test has as its system SK-OV-3 ovarian. The conditions noted are these: 10 µM unless noted.
In another test the test system is IGROV1 ovarian. To be noted: 10 µM unless noted.
A further test has as its system OVCAR-3 ovarian. To be noted: 10 µM unless noted.
For another test, the system named is HS 578T breast. To be noted: 10 µM unless noted.
In the next test the test system is NCI/ADR-RES ovarian. To be noted: 10 µM unless noted.
The test system of a further test is SN12C renal. The conditions noted are these: 10 µM unless noted.

Turning to `CC1OC(O[C@@H]2[C@H](O)C(CO)OC(O[C@H]3COC(O[C@H]4CC[C@]5(C)[C@H]6CC[C@]78OC[C@@]9(CC[C@](C)(C=O)C[C@H]97)C(=O)C[C@@]8(C)[C@]6(C)CC[C@H]5C4(C)C)[C@@H](O)[C@@H]3O)[C@H]2OC2OC[C@@H](O)[C@@H](O)[C@@H]2O)[C@@H](O)[C@@H](O)[C@H]1O` (stereo not given in full), the growth with SK-MEL-2 melanoma is 99.4%; in the test on EKVX NSCLC, 89.2%; in the test on UO-31 renal, 75.2%; in the test with TK-10 renal, 102%; in the test on ACHN renal, 97.1%; with CAKI-1 renal, 84.8%. For the same compound, the growth with A498 renal was 132%; with CCRF-CEM leukemia it was 80.5%; in the test on MOLT-4 leukemia, 63.6%; with SR leukemia, 8.86% (active); with RPMI-8226 leukemia, 101%; in the test on OVCAR-8 ovarian, 91.9%. Also, the growth is 110% in the test with OVCAR-5 ovarian; 91.6% in the test on OVCAR-4 ovarian; 86.8% in the test on SK-OV-3 ovarian; 94.8% with IGROV1 ovarian; 105% in the test with OVCAR-3 ovarian; 103% in the test with HS 578T breast. In addition, the growth in the test with NCI/ADR-RES ovarian is 95.2%.

For `Oc1ccccc1-c1nnc(SCc2ccc(O)c3ncccc23)o1`, the growth with SK-MEL-2 melanoma was 34.1%; in the test on EKVX NSCLC, 53.1%; in the test with SN12C renal, 18.5%; in the test with UO-31 renal, 14.7%; in the test on ACHN renal it was 25.4%; in the test with CAKI-1 renal, 25.3%. The growth in the test with A498 renal is 81.7%; in the test on CCRF-CEM leukemia, 28.1%; in the test on MOLT-4 leukemia it was 36.3%; in the test on SR leukemia, 43.3%; in the test with OVCAR-8 ovarian it was 26.4%; in the test on OVCAR-5 ovarian, 68.4%. For the same compound, the growth in the test with OVCAR-4 ovarian is 35.9%; with SK-OV-3 ovarian it was 19.5%; with IGROV1 ovarian, 53%; with OVCAR-3 ovarian, 29.7%; with HS 578T breast it was 6.2% (active); with NCI/ADR-RES ovarian, 49%.

In the case of `Cc1ccc(Nc2ncnc3c2c(C)nn3-c2ccc([N+](=O)[O-])cc2)cc1`, the growth in the test on SK-MEL-2 melanoma is 107%; in the test on EKVX NSCLC, 67.8%; in the test on SN12C renal, 90%; in the test with UO-31 renal, 91.3%; in the test on ACHN renal, 62.8%; with CAKI-1 renal it was 63.6%. Also, the growth with CCRF-CEM leukemia was 79.8%; in the test on MOLT-4 leukemia it was 87.3%; in the test with SR leukemia it was 68.6%; in the test with OVCAR-8 ovarian, 72.6%; in the test with OVCAR-5 ovarian, 101%; in the test with OVCAR-4 ovarian, 46%. Also, the growth with SK-OV-3 ovarian is 71.7%; with IGROV1 ovarian, 84.1%; in the test with OVCAR-3 ovarian, 46.3%; in the test with HS 578T breast it was 68.6%; with NCI/ADR-RES ovarian, 80.4%.

On to `Cc1cc(C(=O)Nc2ccc(SC#N)cc2)c(C)o1`, for which the growth with SK-MEL-2 melanoma is 110%; with EKVX NSCLC it was 90.4%; with SN12C renal it was 70.6%; with UO-31 renal, 49.3%; with ACHN renal, 100%; with CAKI-1 renal, 81.7%. Also, the growth was 94.4% with A498 renal; 28.8% with CCRF-CEM leukemia; 29.7% in the test on MOLT-4 leukemia; 5.44% (active) in the test on SR leukemia; 83.1% with RPMI-8226 leukemia; 98.3% in the test with OVCAR-8 ovarian. Besides, the growth in the test with OVCAR-5 ovarian was 115%; in the test with OVCAR-4 ovarian it was 104%; in the test with SK-OV-3 ovarian, 111%; in the test with IGROV1 ovarian, 88.9%; with HS 578T breast, 112%; in the test with NCI/ADR-RES ovarian, 100%.

Take `CSc1ccc(/C(=N/N=C(N)N)c2ccccc2)cc1`: the growth was 58.7% in the test on SK-MEL-2 melanoma; 48.1% with EKVX NSCLC; 27.9% in the test on SN12C renal; 35.1% in the test on UO-31 renal; 28.6% with ACHN renal; 42% in the test on CAKI-1 renal. In addition, the growth in the test on CCRF-CEM leukemia is 10.6%; in the test with MOLT-4 leukemia, 22.3%; in the test on SR leukemia, 19.7%; with OVCAR-8 ovarian it was 29.5%; with OVCAR-5 ovarian it was 48.3%; in the test with OVCAR-4 ovarian, 67.2%. The growth is 66.2% in the test with SK-OV-3 ovarian; 21.8% with IGROV1 ovarian; 2.28% (active) in the test on OVCAR-3 ovarian; 31.8% in the test on HS 578T breast; 40.3% in the test with NCI/ADR-RES ovarian.

For the compound `CCOC(=O)C1=C(C)Nc2nc3ccccc3n2C1c1ccccc1` (stereo not given), the growth in the test on SK-MEL-2 melanoma was 102%; in the test with EKVX NSCLC, 94.4%; in the test with SN12C renal, 92.9%; in the test with UO-31 renal it was 84.9%; with ACHN renal, 73.7%; in the test on CAKI-1 renal it was 90.6%. Besides, the growth was 94% in the test with CCRF-CEM leukemia; 97.8% with MOLT-4 leukemia; 68.9% in the test with SR leukemia; 97.4% in the test with RPMI-8226 leukemia; 96.6% in the test with OVCAR-8 ovarian; 104% in the test with OVCAR-5 ovarian. The growth in the test on OVCAR-4 ovarian was 83.7%; in the test with SK-OV-3 ovarian, 113%; with IGROV1 ovarian, 91.6%; in the test on OVCAR-3 ovarian it was 90.9%; with HS 578T breast, 97.7%; in the test with NCI/ADR-RES ovarian, 92%.

Turning to `CCNCc1c(-c2cccc(OC(F)(F)F)c2)[nH]c2ccc(N3CCCC3)cc2c1=O`, the growth with SK-MEL-2 melanoma was 42.3%; with EKVX NSCLC it was 88.1%; with SN12C renal, 28.2%; in the test on UO-31 renal it was 31.9%; in the test with ACHN renal, 34.4%; with CAKI-1 renal, -9.12% (active). For the same compound, the growth with A498 renal was -13.6% (active); with CCRF-CEM leukemia, 7.62% (active); in the test with MOLT-4 leukemia, 18.4%; in the test on SR leukemia, 9.06% (active); with OVCAR-8 ovarian it was 22.5%; in the test on OVCAR-5 ovarian, 24.5%. Moreover, the growth in the test with OVCAR-4 ovarian is 49.8%; with SK-OV-3 ovarian it was 34.2%; in the test on IGROV1 ovarian it was 22.6%; with OVCAR-3 ovarian, -6.81% (active); in the test with HS 578T breast it was 8.12% (active); in the test with NCI/ADR-RES ovarian, 9.42% (active).
